# Test results as given in ChEMBL document CHEMBL3988442, “University of Dundee, Small-Polar-MMV Screening Library” (2021).
# The campaign covered roughly 48,000 compounds. About 13,000 (27%) showed an effect of 50% or more. The list shows a part of the results.
# System: Wolbachia pipientis
# Experiment: Anti-Wolbachia Cell-Based Screen
# Format: functional
# Design: scale not given: in the data most compounds retested in dose-response had high values
# Conditions: 5 µM
row,SMILES,Percent Effect [%]
1,CC(C)NC(=O)C1CCN(c2nc3nc[nH]c(=O)c3s2)CC1,92.05
2,CSCCc1c(-c2ccccc2)ncn1CC(C)(C)N1CCCC1,-6.465
3,CCCN1CC2(CCN(C)CC2)CC1C(=O)NCCn1nc(C)nc1C (stereo not drawn),-19.15
4,CN1CCC(N(Cc2ccccc2F)C(=O)NCc2ccncc2)CC1,10.43
5,OCCOCCN1CCCC1c1nc2cc(F)ccc2[nH]1 (stereo not drawn),-0.6121
6,CN(Cc1cn2c(n1)CN(C1CCOCC1)CC2)Cc1ccco1.O=C(O)C(F)(F)F.O=C(O)C(F)(F)F,4.973
7,c1csc(-c2nc(CN3CCn4c(nnc4C4CC4)C3)co2)c1,-3.067
8,COCCN(C)C[C@@H]1CN(C(=O)c2ccc(O)c(Cl)c2)C[C@@H]1CO,127.9
9,Cc1nc(C2CCCN(C(=O)c3ccc(N4CCCC4)nc3)C2)no1 (stereo not drawn),-0.5946
10,O=C(c1cncs1)N1CCOCC(Cc2ccccn2)C1 (stereo not drawn),121.8
11,CCS(=O)(=O)N1CCC2(CC1)CN(c1cccnc1)C(=O)CO2.O=C(O)C(F)(F)F,93.05
12,CCn1nc2c(cc1=O)CN(CC(=O)Nc1cc(C(C)C)no1)CC2,-9.725
13,CCOCC1CN(C(=O)Cc2ccsc2)Cc2ccnn2C1.O=C(O)C(F)(F)F (stereo not drawn),4.742
14,O=C(Cn1cc(-c2ccccc2)cn1)NC(C1CC1)C1CC1,101.4
15,Cc1ccc(C(=O)N2CCC3(CCCN(c4ccc(C)nn4)C3)C2)cn1 (stereo not drawn),4.152
16,Cc1ccc(OCC(=O)NCC(C)C)nc1,0.1298
17,CC(CO)CNC(=O)c1cc2cccc(F)c2o1 (stereo not drawn),-10.54
18,Cc1ccc(N2CCC3(CC2)CCN(C2CCOC2)CC3)nn1.O=C(O)C(F)(F)F (stereo not drawn),-7.269
19,O=C(N[C@@H]1CN(Cc2ccoc2)[C@@H]2CCCO[C@@H]21)C1CC1.O=C(O)C(F)(F)F,105.3
20,CCc1nnc2sc(-c3cc(C(C)C)n[nH]3)nn12,154.2
21,O=C1CCCN1CCc1noc(-c2ccc(Cl)cc2)n1,5.135
22,O=C(NCC1CCOC1)N1CCN(Cc2ccc3c(c2)CCO3)CC1 (stereo not drawn),-2.282
23,O=C(C1CCN(c2snc3ccccc23)CC1)N1CCCCCC1,0.1158
24,O=S(=O)(c1ccc(Cl)s1)N1CCCC(c2ncc[nH]2)C1 (stereo not drawn),4.292
25,CCNC(=O)c1cnc(Cc2ccc(F)cc2)s1,-2.208
26,CCn1c(N)nc2cc(C(=O)N3CCC(N4CCCC4)CC3)cnc21,-1.571

row,SMILES,Percent Effect [%]
1,Cc1ccc(-c2cc(C(=O)NCCN3CCOCC3)n[nH]2)s1,2.618
2,COC(=O)[C@H]1CN(C(C)=O)CCN1C(C)=O,-4.652
3,Cc1nc(NC(=O)N2CCCC(C(C)(C)O)C2)nn1C (stereo not drawn),7.598
4,CN(C)C(=O)C1CCN(c2cncc(-n3cccn3)n2)CC1,6.063
5,Cc1cc2c(cc1C)C(NC1CC1)CCCO2 (stereo not drawn),-4.167
6,O=C(COCc1ccccc1Cl)N1CCCC(n2cccn2)C1 (stereo not drawn),1.04
7,CCCSc1ncc(CN2CCN(C)C(=O)C2C)cn1 (stereo not drawn),3.746
8,CCCC(=O)N(C)c1cccc2ncccc12,-4.906
9,CCOc1ccccc1N(C)C(=O)c1ccc(Cl)cn1,-0.6778
10,O=C(c1cccc(N2CCCC2=O)c1)N1CCCC(n2cncn2)C1 (stereo not drawn),0.04653
11,Cc1ccc(C(=O)Nc2ccc(OC3CCN(C)CC3)cc2)c(C)c1,4.12
12,COCc1nc(Cn2ncn3cccc3c2=O)no1,10.93
13,CN(Cc1nc(C2CC2)no1)C1CCS(=O)(=O)C1 (stereo not drawn),-44.33
14,CCOCC1CN(C(=O)N(C)C)Cc2nn(C)cc21 (stereo not drawn),-8.201
15,CC1(c2ccccc2)CCC(=O)N(CC2(N3CCOCC3)CCCC2)C1 (stereo not drawn),-0.1352
16,CN(C)CCN1Cc2ncn(C)c2C(COCC(=O)N(C)C)C1 (stereo not drawn),87.7
17,Cc1oc(C(=O)O)cc1S(=O)(=O)Nc1ccc(Br)cc1Cl,96.02
18,N#Cc1ccc(OCCCN2CCOC(Cn3cncn3)C2)cc1 (stereo not drawn),94.1
19,CCCn1cc(C(=O)NC(CC(=O)O)c2ccco2)c(C)n1 (stereo not drawn),-1.122
20,C[S+]([O-])c1nncn1CC(=O)c1cccc(Br)c1 (stereo not drawn),-3.709
21,Cc1ccc2c(c1)C(N1CCOCC1)CC21CCNCC1 (stereo not drawn),-7.905
22,CSC1=Nc2c(cnn2-c2ccccc2)C2=NCCCN12,110.4
23,CN(Cc1cccnc1)C1CC2(CCN(c3ncc(F)cn3)CC2)C1.O=C(O)C(F)(F)F.O=C(O)C(F)(F)F,-6.301
24,Cc1cc(-c2nn(C)c(Cl)c2CN2CC[C@@](O)(C3CCC3)[C@H](C)C2)no1,9.361
25,CC(=O)N1C[C@H]2CCCN(c3ncc(C)cn3)[C@H]2C1,4.198
26,Cc1ccc(C(CNCc2cccn2C)N2CCOCC2)s1 (stereo not drawn),12.06

row,SMILES,Percent Effect [%]
1,CN1CCC(N(C)C(=O)c2cnc3c(cnn3C3CCCC3)c2)CC1,105.6
2,O=C(c1ccccc1)N(CC1CC1)c1cccnc1,119.1
3,Cc1cc(C(=O)N2C[C@H]3CC[C@@H]2CN(Cc2ccccn2)C3)nc(N)n1,2.343
4,O=C(c1cccnc1)N1CCCC(c2ccnc3nccn23)C1 (stereo not drawn),79.76
5,Cn1cc(CN2C[C@@H]3CN(C(=O)c4cccn4C)CCO[C@@H]3C2)cn1,94.4
6,O=C(Cn1ccnc1)N1C[C@@H]2CC[C@H](Oc3ccccc3F)[C@@H]2C1,91.22
7,O=C(NCCCOc1cccnc1)c1cn(CCc2ccccc2)nn1,-0.6541
8,Br.Cc1ccccc1OC1CCN(CC(=O)Nc2cnn(C)c2C)CC1,127.8
9,COc1cccc(-c2cnnc(N(C)CCC3CCCCO3)n2)c1 (stereo not drawn),-7.888
10,Cc1cnc(CNC(=O)[C@@H]2CC[C@@H]3[C@@H](CCN3Cc3ccco3)O2)cn1,-4.994
11,CCOCc1ccc(CNc2cncc(-n3cccn3)n2)cc1,106.2
12,CCC(=O)N1CCC2(COCc3cnc(NCc4ccco4)nc32)C1 (stereo not drawn),102.3
13,COc1ccccc1-c1nc(C(=O)N(C)C)n2ccncc12,107.3
14,Cc1ccc(NC2CCN(C(=O)Cc3ccc(C#N)cc3)CC2)nn1,-2.358
15,CCc1oc(C(=O)NCCSc2ncn[nH]2)cc1CN1CCCC1,77
16,Cc1c[nH]cc1C(=O)N1CCN(Cc2nc(C(C)C)no2)CC1,-4.204
17,O=S(=O)(Cc1ccccc1CN1CCOCC(O)C1)c1ccccc1 (stereo not drawn),-4.778
18,CCn1nc(C)cc1S(=O)(=O)N1CCC2(CC(=O)NC2=O)C1 (stereo not drawn),-2.488
19,O=C(N[C@@H]1CN(Cc2c[nH]nc2-c2ccccc2)C[C@H]1O)c1cc[nH]n1,121.8
20,CCN(Cc1cccc(F)c1)c1ccc2nnnn2n1,20.24
21,CN1CCC2(Cc3ccccc3CN(C(=O)Cc3cccc(Cl)c3)C2)C1 (stereo not drawn),135.8
22,CC(C)N(C)C(=O)c1ccc(CNc2ncc(C#N)cc2Cl)cc1,-8.928
23,c1ccc(Cc2nnc(CN3CCCCC3Cn3cncn3)o2)cc1 (stereo not drawn),108.9
24,Cn1ccnc1-c1cn(CCCc2csc(N)n2)nn1,106.8
25,COc1cc(-c2cccc3c2OC(CN)C3)cc(OC)c1OC (stereo not drawn),1.955
26,CCN(CCO)Cc1cn(-c2cccc(F)c2)nc1-c1ccc(C)o1,11.71

row,SMILES,Percent Effect [%]
1,O=C(C(CNCc1ccsc1)c1ccccc1)N1CCOCC1 (stereo not drawn),2.12
2,CCC(CN1CCCC1)NC(=O)C1(c2ccc(F)cc2)CC1 (stereo not drawn),125.8
3,Cc1ncsc1CCN(C)C(=O)c1ncccc1O,-5.816
4,c1ccc(CCN2CCCC2c2cncc(Nc3nncs3)n2)cc1 (stereo not drawn),77.51
5,O=C(c1cnccn1)N1CCn2cnc(COCC3CC3)c2C1,-16.54
6,Cc1nc(CN2C[C@@H]3CN(C(=O)c4ccco4)C[C@@H]3C2=O)cs1.O=C(O)C(F)(F)F,-11.8
7,COc1cc(CNCCn2cccn2)c2c(c1)CC(C)O2 (stereo not drawn),-3.376
8,COCCOc1ncccc1C(=O)N(C)c1ccc(OC)nc1,-5.142
9,CCc1cnc(N2C[C@@H](NC(=O)c3cscn3)[C@H]3COC[C@H]32)nc1.O=C(O)C(F)(F)F,-6.299
10,CC(C)=CCS(=O)(=O)Cc1nc(C(C)C)no1,-0.5421
11,Cn1ccc(C(=O)N2CCCC(Cc3cnc4ccccc4c3)C2)n1 (stereo not drawn),126.8
12,O=S(=O)(c1ccc(F)cc1)N1CCOC[C@H](Oc2cnccn2)C1,-9.472
13,CN(C)C(=O)NC1COC2(CCN(Cc3ccc(Cl)c(F)c3)CC2)C1.O=C(O)C(F)(F)F (stereo not drawn),5.668
14,CNc1cc(C)nc(-c2cc(NC)nc3[nH]ccc23)n1,82.65
15,CN(C)CCNC(=O)c1nc2c(o1)CN(C(=O)c1cccnc1)C2.O=C(O)C(F)(F)F.O=C(O)C(F)(F)F,-13.48
16,CC(O)CN1CCC(CNCc2cccc(C(N)=O)c2)CC1 (stereo not drawn),1.784
17,CCOc1cccc(NC(=O)Cc2cccc(O)c2)n1,-45.48
18,O=C(c1ccccn1)N1CCc2nc(-c3cnccn3)nc(O)c2C1,-8.53
19,CCn1c(C(=O)N2CCN(C(=O)COC)CC2)cc2ccccc21,-7.431
20,CS(=O)(=O)N1Cc2ccccc2CC2(CCN(Cc3ccncc3)C2)C1 (stereo not drawn),115
21,O=C(Nc1ccc(S(=O)(=O)Nc2ccccc2)cc1)N1CCCC1,10.15
22,CC(C)N(Cc1cccc(Cl)c1)Cc1nnsc1Cl,2.005
23,C/C=C(\C)CN1C[C@@H](NC(=O)c2ccc(O)c(Cl)c2)C[C@H]1C(=O)NCC,-9.176
24,COc1ccc(C2=CCN(C(=O)C3CCCN(C(N)=O)C3)CC2)cc1 (stereo not drawn),7.391
25,Cc1cc(C(=O)NC2CCCCNC2=O)c(=O)[nH]c1C (stereo not drawn),-5.405
